For assay [1], the target named is CCAAT/enhancer-binding protein beta (Homo sapiens) (UniProt P17676). The assay can be described thus: ATG_C_EBP_CIS: Attagene CIS-FACTORIAL HepG2 Assay for human CCAAT/Enhancer Binding Protein (C/EBP) beta (AID 2282927). The note with it: HepG2 Attagene cis-factorial transcription factor reporter; actives raise or lower the signal. The gist of the method:
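HepG2 transiently transfected with multiplexed reporter units under cis-regulatory promoters reporting endogenous C/EBPb activity. After 24 h exposure, reporter mRNA assayed by RT-PCR, fluorescent labelling, HpaI digestion and capillary electrophoresis; bidirectional fitting versus DMSO.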

A short description of assay [2]: ATG_CMV_CIS: Attagene CIS-FACTORIAL HepG2 Assay for human CMV (Internal Marker) (AID 2282928).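 Also: endpoint acts as a background internal control marker rather than a target.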 The note with it: HepG2 CMV promoter reporter, transcription factor profiling; actives raise or lower the signal. In outline:
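Reporter transcripts from transfected HepG2 cells are isolated after 24 h of chemical dosing, reverse-transcribed and amplified. Fragments labeled with 6-FAM are cut with HpaI and quantified by capillary electrophoresis; DMSO defines baseline.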

Assay [3] can be described thus: ATG_DR4_LXR_CIS: Attagene CIS-FACTORIAL HepG2 Assay for human Liver X Receptor (LXR), DR4 submotif (AID 2282929). The note with it: HepG2 Attagene DR4 cis-reporter, mRNA transcription; actives raise or lower the signal. The gist of the method:
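Transiently transfected HepG2 liver cells; cis-regulated reporters; 24 h dosing. RT-PCR plus CE read-out of reporter mRNA. DMSO baseline, bidirectional curve fitting.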

Assay [4] addresses Aryl hydrocarbon receptor (Homo sapiens) (UniProt P35869). Put plainly: ATG_Ahr_CIS: Attagene CIS-FACTORIAL HepG2 Assay for human Aryl Hydrocarbon Receptor (Ahr) (AID 2282930). The note with it: HepG2 AhR cis-factorial reporter transcription; actives raise or lower the signal. The gist of the method:
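HepG2 cells transiently transfected with cis-element-driven multiplexed reporter units; endogenous AhR activity read as reporter mRNA 24 h after dosing, via RT-PCR, 6-FAM labelling, HpaI digestion and capillary electrophoresis. Bidirectional fit relative to DMSO.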

The nature of assay [5]: ATG_AP_1_CIS: Attagene CIS-FACTORIAL HepG2 Assay for human Activator Protein 1 (AP-1) (AID 2282931). The settings on record: HepG2 Attagene cis-factorial AP-1 reporter mRNA; actives raise or lower the signal. In outline:
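We transfected HepG2 cells transiently with a set of cis-regulated reporter transcription units, dosed them for 24 h, and quantified reporter mRNA via RT-PCR and capillary electrophoresis, scoring gain or loss of signal relative to DMSO.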

The nature of assay [6]: ATG_AP_2_CIS: Attagene CIS-FACTORIAL HepG2 Assay for human Activator Protein 2 (AP-2) (AID 2282932). The note with it: HepG2 AP-2 cis-reporter, Attagene transcription factor profiling; actives raise or lower the signal. The gist of the method:
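Liver-derived HepG2 line, cis-reporter system measuring endogenous factors; 24 h dosing; reporter mRNA detected by fluorescent RT-PCR and capillary electrophoresis.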

A short description of assay [7]: ATG_BRE_CIS: Attagene CIS-FACTORIAL HepG2 Assay for human Bone Morphogenetic Protein (BMP) Response Element (BRE) (AID 2282933). The note with it: HepG2 BMP response element reporter, Attagene transcription factor profiling; actives raise or lower the signal. In outline:
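Fluorescence-labelled reporter cDNA fragments, separated by capillary electrophoresis, gave the signal for this component of a 52-readout multiplex. HepG2 cells were transfected, exposed to chemicals for 24 h, and compared with DMSO using bidirectional fitting.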

For assay [8], the target named is Retinoic acid receptor alpha (Homo sapiens) (UniProt P10276). Put plainly: ATG_DR5_RAR_CIS: Attagene CIS-FACTORIAL HepG2 Assay for human Retinoic Acid Receptor Alpha (RARE), DR5 submotif (AID 2282934).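 As to AC50: reporter responds to endogenous RAR alpha beta and gamma in HepG2 not RARA alone.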 The note with it: HepG2 Attagene cis-factorial RARE DR5 reporter, mRNA; actives raise or lower the signal. In outline:
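HepG2 cells transiently transfected with multiplexed reporter units; DR5 cis-element drives reporter through endogenous transcription factors. After 24 h dosing, reporter mRNA quantified by RT-PCR, fluorescent labeling, HpaI digestion and capillary electrophoresis; bidirectional fitting versus DMSO.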

Calls of active or inactive are those of the source. The calls were made as follows: active = hit-call score of the fitted dose curve at least 0.9, where 1 is the maximum; inactive = score below 0.9.

Sequence of Retinoic acid receptor alpha (Homo sapiens) (P10276 whole entry, looked up): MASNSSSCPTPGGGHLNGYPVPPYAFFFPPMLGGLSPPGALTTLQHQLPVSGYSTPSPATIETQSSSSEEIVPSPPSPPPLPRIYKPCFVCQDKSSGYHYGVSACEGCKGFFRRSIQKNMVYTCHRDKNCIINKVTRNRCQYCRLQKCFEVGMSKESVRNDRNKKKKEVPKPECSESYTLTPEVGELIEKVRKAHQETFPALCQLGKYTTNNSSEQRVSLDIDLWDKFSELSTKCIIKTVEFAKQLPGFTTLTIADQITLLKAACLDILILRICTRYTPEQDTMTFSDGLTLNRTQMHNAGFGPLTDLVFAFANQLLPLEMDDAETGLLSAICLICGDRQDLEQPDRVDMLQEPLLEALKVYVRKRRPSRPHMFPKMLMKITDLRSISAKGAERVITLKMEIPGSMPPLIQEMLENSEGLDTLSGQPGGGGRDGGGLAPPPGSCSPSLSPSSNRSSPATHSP
Sequence of CCAAT/enhancer-binding protein beta (Homo sapiens) (P17676 whole entry, looked up): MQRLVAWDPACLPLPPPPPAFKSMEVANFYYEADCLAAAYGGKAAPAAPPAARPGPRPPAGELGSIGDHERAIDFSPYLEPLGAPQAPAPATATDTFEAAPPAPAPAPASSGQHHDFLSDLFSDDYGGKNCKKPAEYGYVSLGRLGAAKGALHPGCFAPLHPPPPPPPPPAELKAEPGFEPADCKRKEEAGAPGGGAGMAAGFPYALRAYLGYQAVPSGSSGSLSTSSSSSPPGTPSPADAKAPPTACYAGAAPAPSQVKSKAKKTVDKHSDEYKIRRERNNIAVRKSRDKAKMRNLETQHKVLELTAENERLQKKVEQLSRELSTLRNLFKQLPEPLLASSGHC
Sequence of Aryl hydrocarbon receptor (Homo sapiens) (P35869 whole entry, looked up): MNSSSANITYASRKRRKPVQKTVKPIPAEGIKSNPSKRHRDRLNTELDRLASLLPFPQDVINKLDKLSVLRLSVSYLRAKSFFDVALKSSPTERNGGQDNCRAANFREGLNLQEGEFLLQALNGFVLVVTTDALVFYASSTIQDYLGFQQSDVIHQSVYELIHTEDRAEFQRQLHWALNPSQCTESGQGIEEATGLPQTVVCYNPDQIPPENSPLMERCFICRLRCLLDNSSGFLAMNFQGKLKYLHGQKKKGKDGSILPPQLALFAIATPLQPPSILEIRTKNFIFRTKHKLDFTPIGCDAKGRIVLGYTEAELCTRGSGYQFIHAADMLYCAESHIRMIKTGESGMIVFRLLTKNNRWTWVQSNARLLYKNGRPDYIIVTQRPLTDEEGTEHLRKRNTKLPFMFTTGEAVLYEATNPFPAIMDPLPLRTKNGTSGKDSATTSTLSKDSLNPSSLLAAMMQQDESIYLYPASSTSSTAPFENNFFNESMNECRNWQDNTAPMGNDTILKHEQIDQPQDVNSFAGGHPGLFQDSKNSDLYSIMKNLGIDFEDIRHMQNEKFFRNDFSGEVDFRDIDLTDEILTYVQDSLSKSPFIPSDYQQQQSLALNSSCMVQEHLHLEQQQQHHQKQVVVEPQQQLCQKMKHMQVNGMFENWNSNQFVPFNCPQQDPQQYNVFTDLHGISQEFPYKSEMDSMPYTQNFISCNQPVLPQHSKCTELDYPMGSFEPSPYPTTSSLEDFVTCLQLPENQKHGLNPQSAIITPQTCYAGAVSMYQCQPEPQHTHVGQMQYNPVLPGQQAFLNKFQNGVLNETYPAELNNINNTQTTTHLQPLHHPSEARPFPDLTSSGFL

For `CCCCN(CCCC)CCCCCCN(CCCC)CCCC`, the result in assay [1], in assay [2], in assay [3], in assay [4], in assay [5] and in assay [6] was inactive. Moreover, the outcome in assay [7] and in assay [8] was inactive.
With `CCCCN(CCO)CCO`, the result in assay [1], in assay [2], in assay [3], in assay [4], in assay [5] and in assay [6] was inactive. For the same compound, the compound was classed as inactive in assay [7].
Turning to `CCOC(=O)CCCCCCCCC(=O)OCC`, the result in assay [1], in assay [2], in assay [3], in assay [4], in assay [5] and in assay [6] was inactive. In addition, the result in assay [7] and in assay [8] was inactive.
For the compound `CCCO`, the result in assay [1], in assay [2], in assay [3], in assay [4], in assay [5] and in assay [6] was inactive. In addition, the call in assay [7] and in assay [8] was inactive.
As to `CCCCOCC(C)OCC(C)O` (stereo not drawn), the outcome in assay [1], in assay [2], in assay [3], in assay [4], in assay [5] and in assay [6] was inactive. In addition, the compound was called inactive in assay [7].
`CC1=CC(C)C(C=O)C(C)C1` (stereo not drawn) (tested in a mixture with another compound): the result in assay [1], in assay [2], in assay [3], in assay [4], in assay [5] and in assay [6] was inactive. Besides, the compound was classed as inactive in assay [7].
Turning to `Cc1cccc(O)c1`, the result in assay [1], in assay [2], in assay [3], in assay [4], in assay [5] and in assay [6] was inactive. The compound was classed as inactive in assay [7].
Turning to `O=C(O)c1ccccc1O`, the result in assay [1], in assay [2], in assay [3], in assay [5], in assay [6] and in assay [7] was inactive. For the same compound, the call in assay [8] was inactive.
Consider `CCOC(=O)COC(=O)c1ccccc1C(=O)OCC`, for which the result in assay [1], in assay [2], in assay [3], in assay [4], in assay [5] and in assay [6] was inactive. Moreover, the call in assay [7] was inactive.
`O=c1cc[nH]cc1`: the result in assay [1], in assay [2], in assay [3], in assay [4], in assay [5] and in assay [6] was inactive. For the same compound, the outcome in assay [7] was inactive.
For `Cc1ccc(C(C)(C)O)cc1`, the outcome in assay [1], in assay [2], in assay [3], in assay [4], in assay [5] and in assay [6] was inactive. In assay [7], the outcome was inactive.
As for `Cc1cc(O)c(C)c(C)c1O`, the outcome in assay [1], in assay [3], in assay [5] and in assay [6] was inactive. Besides, the AC50 (commonly the midpoint of the concentration-response curve, whichever way the signal moves) in assay [2] was 18.5 µM (active); in assay [4], 17.8 µM (active); in assay [7], 52.8 µM (active).
On to `C=C1CC/C=C(\C)CC[C@@H]2[C@@H]1CC2(C)C`, for which the outcome in assay [1], in assay [4], in assay [5], in assay [6] and in assay [7] was inactive. Besides, the AC50 in assay [2] was 42.4 µM (active); in assay [3], 61.3 µM (active).
Consider `C=C(C)CCCC(C)CCO` (stereo not drawn), for which the result in assay [1], in assay [2], in assay [3], in assay [4], in assay [6] and in assay [7] was inactive. The compound was called inactive in assay [8].
With `O=C(O)C1=NN(c2ccc(S(=O)(=O)O)cc2)C(=O)C1`, the result in assay [1], in assay [2], in assay [3], in assay [4], in assay [5] and in assay [6] was inactive. The result in assay [7] and in assay [8] was inactive.
As for `OC[C@@H](O)[C@H](O)[C@@H](O)[C@@H](O)CO`, the outcome in assay [1], in assay [2], in assay [3], in assay [4], in assay [5] and in assay [6] was inactive. In addition, the outcome in assay [7] and in assay [8] was inactive.
For `CC(=O)OCC=C(C)CCC=C(C)CCC=C(C)C`, the result in assay [1], in assay [7] and in assay [8] was inactive. Further, the AC50 in assay [2] was 63.2 µM (active); in assay [3], 33.4 µM (active); in assay [5] it was 48.1 µM (active); in assay [6] it was 145 µM (active).
As for `c1coc(CNc2ncnc3nc[nH]c23)c1`, the result in assay [1], in assay [2], in assay [3], in assay [4], in assay [6] and in assay [7] was inactive.
Turning to `NC(=O)c1c(Cl)cccc1Cl`, the result in assay [1], in assay [2], in assay [3], in assay [5], in assay [6] and in assay [7] was inactive. Moreover, the AC50 in assay [4] was 55.4 µM (active).
In the case of `CC(C)(C)c1cc(CCC(=O)OCCSCCOC(=O)CCc2cc(C(C)(C)C)c(O)c(C(C)(C)C)c2)cc(C(C)(C)C)c1O`, the result in assay [1], in assay [2], in assay [3], in assay [4], in assay [5] and in assay [6] was inactive. Moreover, the compound was classed as inactive in assay [7].
Consider `N#CCCCC(C#N)CCC#N` (stereo not drawn), for which the result in assay [1], in assay [2], in assay [3], in assay [4], in assay [6] and in assay [7] was inactive. Besides, the outcome in assay [8] was inactive.
`CC(=O)CCc1ccc(O)cc1`: the result in assay [1], in assay [2], in assay [3], in assay [5], in assay [6] and in assay [7] was inactive.
Take `CCCCC/C=C\C=C\C(=O)OCC`: the result in assay [1], in assay [5], in assay [6] and in assay [7] was inactive. The results for the AC50 in assay [2], in assay [3] and in assay [8] were 123 µM (active), 55.1 µM (active) and 28.3 µM (active), respectively.
As to `Nc1ccc(N)c([N+](=O)[O-])c1`, the outcome in assay [1], in assay [3], in assay [6], in assay [7] and in assay [8] was inactive. The figures for the AC50 in assay [2] and in assay [4] were 77.1 µM (active) [middle of 5 runs] and 3.14 µM (active) [middle of 5 runs], respectively.
In the case of `Nc1ccc(O)c(N)c1`, the outcome in assay [1], in assay [2], in assay [3], in assay [5], in assay [6] and in assay [8] was inactive. For the same compound, the AC50 in assay [4] is 14.5 µM (active); in assay [7] it was 42.2 µM (active).
As for `CCCCCCC(C)O` (stereo not drawn), the outcome in assay [1], in assay [2], in assay [3], in assay [4], in assay [6] and in assay [7] was inactive.
For the compound `CCCO[Si](OCCC)(OCCC)OCCC`, the outcome in assay [1], in assay [2], in assay [3], in assay [4], in assay [5] and in assay [6] was inactive. For the same compound, in assay [7], the result was inactive.
Turning to `CC(=O)CCC=C(C)CCC=C(C)C`, the outcome in assay [1], in assay [2], in assay [3], in assay [4], in assay [5] and in assay [6] was inactive. The result in assay [7] was inactive.
Consider `OCCN1CCOCC1`, for which the result in assay [1], in assay [2], in assay [3], in assay [4], in assay [5] and in assay [6] was inactive. Moreover, the compound was classed as inactive in assay [7] and in assay [8].
In the case of `CC/C=C\CCOC(=O)C(C)C`, the result in assay [1], in assay [2], in assay [3], in assay [5], in assay [6] and in assay [7] was inactive. Moreover, the outcome in assay [8] was inactive.
Take `CCC(CC)CO`: the outcome in assay [1], in assay [2], in assay [3], in assay [4], in assay [5] and in assay [6] was inactive. Moreover, the compound was classed as inactive in assay [7].
For `CC(=O)N(C)C`, the outcome in assay [1], in assay [2], in assay [3], in assay [4], in assay [6] and in assay [7] was inactive. Moreover, the result in assay [8] was inactive.

Values taken from PubChem BioAssay (EPA / NIEHS).
